# The whole screen tested about 60,000 compounds, of which about 210 (0.35%) were called active. What follows is part of a selection rich in actives, with near analogues and random picks from the rest. Values without a mark were called inactive.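 The calls were made as follows: active = inhibition above the screen-wide mean inhibition plus 3 SD (cut at about 18% in these data); inactive = the rest.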
# Target: Rho-associated protein kinase 2 (Homo sapiens) (UniProt O75116)
# Assay: inhibitors of human ROCK2 kinase, primary screen, biochemical, high-throughput, luminescence (AID 604);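 also: plate controls were DMSO wells for no effect and Y-27632 control wells after no-enzyme background subtraction for full effect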
# Conditions: purified ROCK2, Kinase-Glo ATP depletion luminescence; at 6 µM; stronger effect = higher value
# Sequence of Rho-associated protein kinase 2 (Homo sapiens) (O75116 whole entry, looked up): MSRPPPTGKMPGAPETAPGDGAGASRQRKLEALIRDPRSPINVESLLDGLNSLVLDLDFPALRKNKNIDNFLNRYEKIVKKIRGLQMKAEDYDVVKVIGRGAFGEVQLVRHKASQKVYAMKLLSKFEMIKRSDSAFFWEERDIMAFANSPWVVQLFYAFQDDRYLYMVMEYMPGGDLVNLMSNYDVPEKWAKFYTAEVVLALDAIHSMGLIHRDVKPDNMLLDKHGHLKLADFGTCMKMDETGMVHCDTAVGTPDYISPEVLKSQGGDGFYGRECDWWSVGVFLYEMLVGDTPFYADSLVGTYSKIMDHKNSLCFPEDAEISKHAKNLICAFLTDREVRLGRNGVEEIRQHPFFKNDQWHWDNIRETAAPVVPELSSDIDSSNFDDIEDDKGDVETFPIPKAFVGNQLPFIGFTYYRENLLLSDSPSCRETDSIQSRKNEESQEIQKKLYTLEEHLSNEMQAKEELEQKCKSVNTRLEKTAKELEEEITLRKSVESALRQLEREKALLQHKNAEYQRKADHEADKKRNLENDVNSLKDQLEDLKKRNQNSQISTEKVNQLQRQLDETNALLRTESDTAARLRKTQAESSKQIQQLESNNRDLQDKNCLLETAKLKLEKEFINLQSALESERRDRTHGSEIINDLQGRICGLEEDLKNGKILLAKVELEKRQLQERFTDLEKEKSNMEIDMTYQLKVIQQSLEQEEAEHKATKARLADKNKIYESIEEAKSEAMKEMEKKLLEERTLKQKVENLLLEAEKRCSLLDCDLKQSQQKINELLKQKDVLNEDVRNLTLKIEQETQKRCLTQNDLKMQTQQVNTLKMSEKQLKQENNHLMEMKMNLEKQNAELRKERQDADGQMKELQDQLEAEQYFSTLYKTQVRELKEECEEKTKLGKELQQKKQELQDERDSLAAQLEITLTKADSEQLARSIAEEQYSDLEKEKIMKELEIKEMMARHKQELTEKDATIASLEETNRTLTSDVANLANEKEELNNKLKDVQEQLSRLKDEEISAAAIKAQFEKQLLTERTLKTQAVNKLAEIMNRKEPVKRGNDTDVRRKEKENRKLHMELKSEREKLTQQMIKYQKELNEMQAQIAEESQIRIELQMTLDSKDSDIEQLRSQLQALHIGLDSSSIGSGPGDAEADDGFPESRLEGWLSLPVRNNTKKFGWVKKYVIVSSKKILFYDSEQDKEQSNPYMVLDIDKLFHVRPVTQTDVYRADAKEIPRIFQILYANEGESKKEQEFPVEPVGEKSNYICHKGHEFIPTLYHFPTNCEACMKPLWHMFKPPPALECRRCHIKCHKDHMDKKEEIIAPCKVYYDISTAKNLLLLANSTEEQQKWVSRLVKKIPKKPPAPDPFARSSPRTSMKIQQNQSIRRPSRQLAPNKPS
row,Structure (SMILES),inhibition
1,CCOC(=O)C1CCN(C(=O)C2CCN(S(=O)(=O)CC)CC2)CC1,-1.2%
2,CCCOC(=O)Cc1c(O)c2ccccc2[nH]c1=O,1.5%
3,O=C(C1=C(O)C(=O)N(c2ncccn2)C1c1cccs1)c1ccco1 (stereo not given),-11.1%
4,CCOc1ccccc1NC(=O)CCc1ccc(C)o1,0.9%
5,O=C1C=C(NCCNc2c(F)c(F)c(CO)c(F)c2F)CCC1,1.5%
6,COc1ccc(-n2c(SCC(=O)Nc3ccc4c(c3)OCO4)nnc2C(C)N2CCCCC2)cc1 (stereo not given),1%
7,Cc1cc(C)nc(SCc2ccccc2C#N)n1,6%
8,C=CCn1c(C)cc(C(=O)CN2C(=O)c3ccccc3C2=O)c1C,2.5%
9,COc1ccc(C2CC(c3ccc(C)cc3)Nc3nc(N)nn32)cc1 (stereo not given),-2.6%
10,O=C1CC(N2CCN(C(c3ccccc3)c3ccccc3)CC2)C(=O)N1 (stereo not given),5.5%
11,Cc1nn(-c2ccccc2)c2[nH]c(C(F)(F)F)cc(=O)c12,-0.3%
12,Cc1cccc(NC(=O)CSc2nnc(CCCCCNC(=O)OC(C)(C)C)o2)c1C,3.8%
13,COC(=O)c1cc(OC)c(OC)cc1NC(=O)C1CCCO1 (stereo not given),5.6%
14,COc1ccc(-c2[nH]nc3c2C(c2ccncc2)C(C#N)=C(N)O3)cc1 (stereo not given),-0.8%
15,CN(C)Cc1c(O)ccc2occ(C(O)c3ccccc3)c12 (stereo not given),2%
16,Cc1cccc(OCc2nnc(SCC(=O)N3CCN(C(=O)c4ccco4)CC3)n2C)c1C,3.2%
17,CCCn1cc(SCC(N)=O)c2ccccc21,4.9%
18,O=C(NCCCN1CCN(Cc2ccccc2)CC1)C1CCN(S(=O)(=O)N2CCCC2)CC1,2.6%
19,O=C(CSc1nnc2scc(-c3ccc(F)cc3)n12)NCc1ccco1,2.1%
20,Cc1noc(C)c1C(=O)Nc1ccccn1,8.1%
21,CC1(C)CC(=O)C=C(NC2CC(C)(C)NC(C)(C)C2)C1,5.7%
22,CCOC(=O)CSc1nnc(NC(=O)c2cccc(S(=O)(=O)N3CCCC3)c2)s1,-2.8%
23,COc1ccc(N2CC(C)Cn3c2nc2c3c(=O)n(Cc3ccccc3F)c(=O)n2C)c(OC)c1 (stereo not given),-0.2%
24,COC(=O)c1[nH]c2ccccc2c1NS(=O)(=O)c1ccc(OC)cc1OC,5.9%
25,O=C(CSc1nnc(-c2ccco2)n1Cc1ccccc1)NC(=O)NCc1ccco1,5.5%
26,CCC(C)(NC(=O)c1ccccn1)C(=O)NC1CCCCC1 (stereo not given),-0.8%
27,CCSc1nc(=S)n(CC)c(C)c1C(C)=O,0.9%

row,Structure (SMILES),inhibition
1,CCc1ccc2oc(-c3ccc(N)cc3)nc2c1,4.1%
2,CC(=O)N1CSCC1C(=O)O (stereo not given),2.3%
3,CS(=O)(=O)N(Cc1nc2sc3c(c2c(=O)[nH]1)CCCC3)C1CCCCC1,-12.6%
4,CC(C)n1c(NCc2c[nH]c3ccccc23)nc2ccccc21,2.4%
5,CC(C)OCCCNc1nc2c(c(=O)n(Cc3ccccc3F)c(=O)n2C)n1C,-0.3%
6,CS(=O)(=O)c1ccc2nc(NC(=O)C3CCCCC3)sc2c1,6.5%
7,O=S(=O)(Nc1ccccn1)c1ccc(Oc2ccccc2)cc1,-6.5%
8,COc1ccccc1CNC(=O)Cn1cc2c(n1)CCCC2,2.7%
9,O=c1c(-c2ccc3c(c2)OCCO3)c(C(F)(F)F)oc2cc(O)cc(O)c12,-3.1%
10,CCOCCCNC(=O)c1c[nH]c2cc(C)ccc2c1=O,-0.3%
11,Cc1ccc(C2c3c(oc4ccc(C)cc4c3=O)C(=O)N2CCCN2CCOCC2)cc1 (stereo not given),-2.1%
12,Cc1cccc2cc(CN(Cc3nnnn3Cc3ccccc3)C3CCCC3)c(=O)[nH]c12,-0.6%
13,Cc1ccc(S(=O)(=O)c2nc(NCCCn3ccnc3)sc2Cl)cc1,1.7%
14,CCOC(=O)C1(c2ccccc2)NC(c2ccc(N(C)C)cc2)C2C(=O)N(C)C(=O)C21 (stereo not given),5.3%
15,Cc1noc(C)c1COC(=O)Cn1c(C)nc2ccccc21,5.1%
16,CCN(CC)C(=O)CSc1nnc(-c2ccc(S(=O)(=O)NCc3ccccc3Cl)cc2)o1,1.9%
17,CC(C)C1Cc2c(sc3c2c(=O)n(-c2ccccc2)c2nncn32)CO1 (stereo not given),5.5%
18,CCOc1cc(S(=O)(=O)NCc2ccc3c(c2)OCO3)ccc1F,0.8%
19,CCOc1ccc2[nH]c(=O)c(CN(CCCO)C(C)=O)cc2c1,-4.4%
20,O=C(CC1Nc2ccccc2NC1=O)Nc1ccccc1 (stereo not given),3%
21,CCC1(C)N(O)C(C)(C)C(c2ccc(OC)cc2)=[N+]1[O-] (stereo not given),2.5%
22,Cc1occc1C(=O)N1CCCc2ccccc21,1%
23,Cc1noc(C)c1S(=O)(=O)N1CCCC(C(=O)Nc2nccs2)C1 (stereo not given),3.5%
24,CCOc1ccccc1N(CC(=O)NC1CCCCC1)C(=O)CCCC(=O)Nc1ccccn1,4.8%
25,OCCNCCCCOc1ccccc1F,5.9%
26,Cc1nc(-c2ccc(NC(=O)c3cccs3)cc2)cs1,-25%
27,COc1ccc(CNC(=O)c2cc3c(=O)n4ccccc4nc3n(CC3CCCO3)c2=N)cc1 (stereo not given),5.4%

row,Structure (SMILES),inhibition
1,O=C(c1ccc(S(=O)(=O)N2CCOCC2)cc1)N1CCN(c2ccccc2)CC1,2.3%
2,O=C(C(NS(=O)(=O)c1cccc2nsnc12)c1ccccc1)N1CCN(c2ccccn2)CC1 (stereo not given),6.9%
3,CSc1ccc(NC(=O)N2CC(C)OC(C)C2)cc1 (stereo not given),6.5%
4,CCCCC(=O)N1CC2(C)CN(C(=O)CCCC)CC(C)(C1)C2=O,3.9%
5,COc1ccc2[nH]c3ccc(OC)cc3c2c1,5.6%
6,C#CCN1CC(C)/C(=N/O)CC1C (stereo not given),3.7%
7,Cc1cccc(Cn2c(N3CCN(c4ccccc4)CC3)nc3c2c(=O)n(C)c(=O)n3C)c1,5.3%
8,CCNS(=O)(=O)c1ccc(NC(=O)Nc2cccc(OC)c2)cc1,2.5%
9,CC(C)=C(NC(=O)c1ccco1)C(=O)NCCc1nc2ccccc2[nH]1,1.2%
10,CCCCC(=O)Nc1ccc2c(c1)C(=O)NC2=O,23.1% (active)
11,Fc1ccc(Cn2nnnc2C(c2cccs2)N2CCCCCC2)cc1 (stereo not given),4.1%
12,COCCN1C(=O)c2oc3c(C)cc(C)cc3c(=O)c2C1c1cccc(O)c1 (stereo not given),-3%
13,CNC(=O)C1CC(=O)N(Cc2ccc3c(c2)OCO3)C(=Nc2ccc(F)cc2)S1 (stereo not given),-7.4%
14,CC1CCCN(c2ccc(C(=O)NCCc3ccccc3)cn2)C1 (stereo not given),7.3%
15,Cc1ccc(C(=O)NCC2CCCO2)o1 (stereo not given),4.3%
16,CCOC(=O)N1CCN(Cc2nc3c(c(=O)n(C)c(=O)n3C)n2Cc2ccccc2)CC1,2.4%
17,Cc1cc(Nc2ccccc2)n(CCC#N)n1,4.6%
18,O=C(CN1CCOCC1)Nc1cc(Cl)ccc1Cl,2.5%
19,O=C(Nn1cnc2ccccc2c1=O)c1ccc(F)cc1Cl,4.2%
20,CCCCC(=O)Nc1ccc2c(c1)OCCO2,-1.9%
21,O=c1c(F)cn(C2CCCO2)c(=O)n1Cc1ccccc1Cl (stereo not given),-7.2%
22,C=CCn1cnc2scc(-c3ccccc3)c2c1=O,1.2%
23,Cc1cc(C(=O)CC#N)c(C)n1CC(F)(F)F,3.3%
24,COc1cccc(N2CCN(C(=O)C3CCCN(S(=O)(=O)c4cnc[nH]4)C3)CC2)c1 (stereo not given),3.3%
25,Cc1cc(NC(=O)CSCc2nc(-c3cccc(Cl)c3)oc2C)no1,3.5%
26,CCSc1ncnc2c(C#N)c3n(c12)CCCCC3,3%
27,CC(=O)Cc1nsc(NC(=O)c2ccc(COc3ccc(C)cc3)o2)n1,2.4%

row,Structure (SMILES),inhibition
1,COc1cc2c(cc1OC)C(c1ccncc1)CC(=O)N2 (stereo not given),9.6%
2,O=P(c1ccc2c(c1)OCCO2)(N1CCOCC1)N1CCOCC1,-3.2%
3,CCn1c(SCC(=O)Nc2cc(C)c(Cl)cc2OC)nnc1-c1ccco1,3.2%
4,Cc1cc(NC(=O)CCC(=O)N(c2cccc(F)c2)C(C(=O)NC2CCCC2)c2ccncc2)no1 (stereo not given),4%
5,Cc1cc(=O)[nH]c(SCC(=O)N2c3ccccc3CC2C)n1 (stereo not given),-3.6%
6,N#CCCn1cnc2ccccc21,0.3%
7,O=C(NCc1ccco1)c1cnn2c(C(F)(F)F)cc(-c3ccco3)nc12,12.9%
8,C(=C\c1ccccc1)/CSc1nnc(-c2cccnc2)n1Cc1ccco1,5%
9,COc1cccc(N(CC(=O)NC2CCCC2)C(=O)Cn2nnc(-c3ccc(C)cc3)n2)c1,-2%
10,O=C(OCC(=O)N1CCCC1)c1ccco1,3.5%
11,COc1ccc(N=Cc2c(O)[nH]c3ccccc23)cc1OC,36.8% (active)
12,CCCOc1ccc(N2CC(C(=O)Nc3ccccn3)CC2=O)cc1 (stereo not given),2.5%
13,O=C(c1cc(-c2ccccc2O)on1)N1CCCC1,-1.5%
14,COc1cc(=O)[nH]c(=O)n1C(=O)Cc1ccccc1,-0.6%
15,O=C(Nc1ccn(Cc2ccc(F)cc2)n1)c1ccncc1,18.1%
16,CCCOC(=O)c1cc2ccccc2oc1=O,0.3%
17,CCCc1nc(SCC(=O)Nc2ccccc2OC)c2c(=O)n(C)c(=O)n(C)c2n1,1.6%
18,CCn1c(=N)n(CC(=O)c2cccc(OC)c2)c2ccccc21,-1.1%
19,O=C(CC1Oc2ccccc2NC1=O)NCCCN1CCN(Cc2ccccc2)CC1 (stereo not given),0.1%
20,CCCC(=O)Nc1ccc2c(c1)nc1n2CCSC1,-0.6%
21,CCOc1ccc(CCNC(=O)C(CC)n2nc(C)n3c(cc4sccc43)c2=O)cc1OCC (stereo not given),-3.8%
22,COc1ccccc1N(CC(=O)N1CCCCC1)S(=O)(=O)c1ccccc1,5.5%
23,c1ccc2c(NCC3CCCO3)nc(-c3ccncc3)nc2c1 (stereo not given),5.5%
24,O=C(NCc1cccnc1)c1ccc(CS(=O)(=O)c2ccc(Br)cc2)o1,1.6%

# Source: PubChem BioAssay AID604 (The Scripps Research Institute Molecular Screening Center, 2007)
